From PubChem BioAssay come the findings set out here.

Calls of active or inactive are those of the source. Unless noted, how the calls were made is not given here.

In assay [1] the test system is Wnt5a (protein binding on small-molecule microarray). In words: Wnt5a binders on small-molecule microarray, primary screen, biophysical, 635/667 nm fluorescence (AID 1142).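 Further: fluorescence read at 667 nm with signal to noise per printed feature.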 Conditions: 635 nm fluorescence, higher = more signal.
The nature of assay [2]: cell viability in Huh7 cells, primary screen, cytotoxicity control for HCV replication inhibitor project, CellTiter-Glo luminescence, basal, 48 h (AID 1143).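 Further: Huh7 hepatoma cells carrying a hepatitis C replication reporter with no stimulus; test concentration not given here.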 Conditions: Huh7 HCV replicon, higher = more signal, called active from +8 up or from −8 down. On the technique in general: In ATP-based viability assays light output follows the ATP content of the culture.
The nature of assay [3]: P. aeruginosa biofilm formation inhibitors, primary screen, PAO1 strain, BacTiter-Glo luminescence, LB-PBS (AID 1144). Conditions: 12 h, higher = more signal.
The nature of assay [4]: CREB reporter modulators without forskolin, primary screen, cell-based, PC12, CRE-LacZ reporter, unstimulated (AID 1145). Conditions: no forskolin, luminescence, 4.5 h, higher = more signal, called active from +8 up or from −8 down.
Assay [5] can be described thus: CREB reporter modulators under forskolin, primary screen, cell-based, PC12, CRE-LacZ reporter, forskolin-stimulated (AID 1146).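 Further: PC12 cells with 6xCRE LacZ reporter stimulated by forskolin 10 µM; beta-galactosidase reporter signal reflecting CREB driven transcription.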 Conditions: luminescence, 4.5 h, higher = more signal, called active from +8 up or from −8 down.
In assay [6] the target is Streptavidin (Streptomyces avidinii) (UniProt P22629). In words: streptavidin binders on small-molecule microarray, primary screen, artefact control for SMM compound annotation, biophysical, 635/667 nm fluorescence (AID 1147).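 Further: signal reflects streptavidin binding to arrayed compounds as a control protein.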 Conditions: streptavidin binding, higher = more signal.
The nature of assay [7]: small-molecule binders of probe aInhba, primary screen, biochemical, small-molecule microarray, 635/667 nm fluorescence (AID 1148).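 Further: score merges 667nm spot fluorescence with signal-to-noise for antibody binding to printed compounds.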 Conditions: higher = more signal.
In assay [8] the target is Torsin-1A (Homo sapiens) (UniProt O14656). Briefly: torsin A binders from cell lysate, primary screen, small-molecule microarray, wild-type, 635/667 nm (AID 1149). Conditions: COS7 hTOR1A-WT lysate, 635 nm fluorescence, higher = more signal.
For assay [9] the target is unchanged. In words: small-molecule binders of mutant TOR1A in lysate, primary screen, cell lysate, small-molecule microarray, COS7 lysate, 635/667 nm fluorescence (AID 1150).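 Further: score pools 667 nm emission and signal to noise measuring lysate protein binding.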 Conditions: COS7 hTOR1A mutant lysate, 635 nm fluorescence, higher = more signal.
The subject of assay [10] is Sonic hedgehog protein (Shh). In words: small-molecule binders of Shh protein, primary screen, biochemical, small-molecule microarray, 635/667 nm fluorescence (AID 1151).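 Further: Shh protein binding to compounds spotted on small-molecule microarray slides; score combines spot fluorescence intensity with signal-to-noise across triplicate slides.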 Conditions: small-molecule microarray binding, 635 nm fluorescence; higher = more signal.

Sequence of Torsin-1A (Homo sapiens) (O14656 whole entry, looked up): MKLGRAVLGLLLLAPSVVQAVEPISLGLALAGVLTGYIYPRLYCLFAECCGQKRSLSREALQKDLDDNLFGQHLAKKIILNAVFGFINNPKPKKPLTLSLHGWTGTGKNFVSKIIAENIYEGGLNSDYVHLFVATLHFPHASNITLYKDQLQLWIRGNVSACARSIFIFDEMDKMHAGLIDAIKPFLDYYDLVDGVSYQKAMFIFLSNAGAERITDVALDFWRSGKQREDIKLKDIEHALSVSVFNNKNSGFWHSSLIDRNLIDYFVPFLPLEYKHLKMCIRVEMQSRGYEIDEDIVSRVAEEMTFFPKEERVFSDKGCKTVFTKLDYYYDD
Sequence of Streptavidin (Streptomyces avidinii) (P22629 whole entry, looked up): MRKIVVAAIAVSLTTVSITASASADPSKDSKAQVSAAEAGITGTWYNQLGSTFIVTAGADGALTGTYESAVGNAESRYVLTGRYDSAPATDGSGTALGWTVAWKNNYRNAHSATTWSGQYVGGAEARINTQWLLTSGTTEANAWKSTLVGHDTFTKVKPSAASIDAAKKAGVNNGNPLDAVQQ

Consider `CC(C)c1ccc(NN2C(C(O)c3ccco3)C=CC3C(=O)N(c4ccccc4)C(=O)C32)cc1` (stereo not given), for which the composite z-score in assay [1] is 0.445; in assay [6], 1.47; in assay [7], 0.271; in the assay with Torsin-1A (Homo sapiens) [8], 0.185; with Torsin-1A (Homo sapiens) [9] it was 0.445; in assay [10] it was 0.794. Also, the z-score in [2] was -0.604 (inactive); in [3] it was -0.688 (inactive); in assay [4] it was 0.622 (inactive); in [5], -0.554 (inactive).
Consider `O=C1NC(=O)C2C1C=CC(C(O)c1cc(C(F)(F)F)cc(C(F)(F)F)c1)N2Nc1ccc(Cl)cc1Cl` (stereo not given), for which the composite z-score in assay [1] is 0.465; in assay [6], 0.416; in [7], 0.069; with Torsin-1A (Homo sapiens) [8] it was -0.371; in the assay with Torsin-1A (Homo sapiens) [9], 0.357; in assay [10] it was -0.384. The z-score was -1.32 (inactive) in assay [2], -0.673 (inactive) in assay [3], -0.329 (inactive) in [4] and 0.78 (inactive) in assay [5].
On to `C=C[C@@H](COC(C)=O)NS(=O)(=O)c1ccc(Br)cc1`, for which the composite z-score in [1] is -0.0143; in assay [6] it was 0.0981; in [7], -0.0589; with Torsin-1A (Homo sapiens) [8], 0.825; in the assay with Torsin-1A (Homo sapiens) [9], 0.357; in assay [10], -0.0658. In addition, the z-score was -2.37 (inactive) in assay [2], -0.446 (inactive) in [3], 0.904 (inactive) in [4] and 0.344 (inactive) in assay [5].
On to `CC(C)(C)OC(=O)CC[C@@]1(C(=O)O)N=C(c2ccc(OCCCO)cc2)O[C@@H]1c1ccccc1CN=[N+]=[N-]`, for which the composite z-score was 0.48 in assay [1]; 0.725 in assay [6]; 0.239 in assay [7]; 0.0835 with Torsin-1A (Homo sapiens) [8]; 0.104 with Torsin-1A (Homo sapiens) [9]; -1.03 in assay [10]. In addition, the z-score in assay [2] was 0.625 (inactive); in assay [3], -0.21 (inactive); in assay [4], -0.128 (inactive); in assay [5], -0.912 (inactive).
As for `C[C@]1(C(=O)O)c2ccccc2C(=O)N(Cc2ccccc2)[C@H]1c1ccc(CO)cc1`, the composite z-score is -0.326 in assay [1]; -0.867 in assay [6]; -0.176 in assay [7]; -1.06 with Torsin-1A (Homo sapiens) [8]; -0.224 with Torsin-1A (Homo sapiens) [9]; -1.98 in assay [10]. In addition, the z-score in assay [2] is -1.25 (inactive); in [3] it was 0.461 (inactive); in assay [4], 0.001 (inactive); in assay [5], -0.301 (inactive).
As to `C[C@]12C(=O)N(CCCCCCO)[C@@H]3C(=O)N(c4ccc(Cl)cc4)CC=CC31O[C@@H]1/C=C\CCCOC(=O)C12` (stereo not given in full), the composite z-score in assay [1] is -0.143; in assay [6], -0.781; in [7], -0.104; in the assay with Torsin-1A (Homo sapiens) [8], -1.38; in the assay with Torsin-1A (Homo sapiens) [9] it was -0.825; in assay [10] it was 0.128. Further, the z-score in [2] was -0.0337 (inactive); in [3], -1.5 (inactive); in assay [4], 0.0686 (inactive); in assay [5] it was -0.475 (inactive).
In the case of `NCCCCCNC(=O)[C@@H]1C[C@@H]2C(=O)N[C@@H](CCCCN)C(=O)N2[C@@H]1c1cccc(OCCO)c1`, the composite z-score is 0.331 in [1]; 0.302 in [6]; -0.331 in assay [7]; 0.247 with Torsin-1A (Homo sapiens) [8]; -0.02 with Torsin-1A (Homo sapiens) [9]; 1.55 in assay [10]. For the same compound, the z-score in assay [2] was 0.21 (inactive); in [3], -0.85 (inactive); in assay [4], -0.541 (inactive); in assay [5] it was -0.304 (inactive).
As for `Cc1ccc(F)cc1S(=O)(=O)N[C@@H]1CCN(Cc2ccc(OC(C)C)cc2)C1`, the composite z-score in assay [1] is -0.0943; in [6], -0.293; in assay [7] it was -0.341; with Torsin-1A (Homo sapiens) [8] it was 0.277; with Torsin-1A (Homo sapiens) [9], 0.719; in assay [10], -0.0003. Also, the z-score is -3.86 (inactive) in assay [2], 0.816 (inactive) in assay [3], 1.76 (inactive) in assay [4] and 0.524 (inactive) in [5].
On to `COCCCNC(=O)[C@]1(CCC(=O)OC(C)(C)C)N=C(c2ccc(OCCCO)cc2)O[C@@H]1c1ccccc1`, for which the composite z-score in assay [1] was 0.163; in assay [6], 0.172; in assay [7], 0.346; in the assay with Torsin-1A (Homo sapiens) [8], 1.11; with Torsin-1A (Homo sapiens) [9] it was 2.06; in assay [10], -1.52. Moreover, the z-score was 0.11 (inactive) in assay [2], 1.2 (inactive) in assay [3], 0.699 (inactive) in assay [4] and -0.625 (inactive) in [5].
As to `COCCOC(=O)N1C(=O)[C@@]2(c3cc(C#Cc4ccc(OC)cc4)ccc31)[C@H](C(=O)N1CCCCCCC1)[C@H]1C(=O)O[C@H](c3ccccc3)[C@H](c3ccccc3)N1[C@@H]2c1ccc(O)cc1`, the composite z-score came to 0.164 in assay [1]; 0.123 in assay [6]; 0.696 in assay [7]; 0.536 with Torsin-1A (Homo sapiens) [8]; 0.864 in the assay with Torsin-1A (Homo sapiens) [9]; 1.47 in [10]. Further, the z-score in assay [2] is -5.16 (inactive); in assay [3], -1.11 (inactive); in [4], -1.02 (inactive); in assay [5] it was -0.841 (inactive).
Take `COC(=O)[C@@]1(Cc2ccc(F)cc2)[C@H]2c3cc(C(=O)N4CCCC4)n(CCF)c3C[C@H]2CN1C(=O)c1ccccc1`: the composite z-score in assay [1] was 1.5; in [6] it was 1.99; in assay [7], 1.66; with Torsin-1A (Homo sapiens) [8], 0.103; with Torsin-1A (Homo sapiens) [9] it was 1.07; in assay [10], -0.462. The z-score in assay [2] is -2.28 (inactive); in assay [3], -0.603 (inactive); in assay [4], 0.952 (inactive); in [5], 1.33 (inactive).
Take `O=C1NCC(=O)N2[C@@H]1C[C@@H](C(=O)O)[C@H]2c1ccc(O)cc1`: the composite z-score in assay [1] turned out to be 0.27; in assay [6], 0.237; in assay [7] it was 0.0104; in the assay with Torsin-1A (Homo sapiens) [8], 1.13; in the assay with Torsin-1A (Homo sapiens) [9], 2.29; in assay [10], 2.01. The z-score in assay [2] is -0.286 (inactive); in [3] it was -0.611 (inactive); in assay [4], 0.0084 (inactive); in assay [5] it was 0.622 (inactive).
Consider `CCOC(=O)C[C@H]1[C@H](OC(=O)c2ccc(-c3ccccc3)cc2)[C@@H](NC(=O)c2ccc3ccccc3c2)c2cc(OCCCO)ccc2N1C(=O)c1ccc2ccccc2n1`, for which the composite z-score in assay [1] was found to be 0.0577; in assay [6] it was 1.02; in assay [7] it was 0.106; in the assay with Torsin-1A (Homo sapiens) [8], 0.138; with Torsin-1A (Homo sapiens) [9], 0.527; in assay [10], 0.539. Moreover, the z-score in assay [2] was 0.866 (inactive); in [3] it was -0.0546 (inactive); in assay [4], -0.593 (inactive); in assay [5], -0.611 (inactive).
For `CCCCN1CC=CC23O[C@@H]4C=CCOC(=O)[C@@H]4[C@H]2C(=O)N(C(C)CO)[C@@H]3C1=O` (stereo not given in full), the composite z-score was -0.166 in [1]; -0.78 in [6]; -0.128 in assay [7]; 0.0171 with Torsin-1A (Homo sapiens) [8]; -0.241 with Torsin-1A (Homo sapiens) [9]; -0.213 in assay [10]. The z-score in assay [2] was -0.251 (inactive); in assay [3] it was 1.27 (inactive); in [4], -0.488 (inactive); in assay [5], 0.401 (inactive).
